Most compounds without a hit are left out; they make up all but 12% or so of the library.
PLK1 PBD inh = blocks phosphopeptide binding to human PLK1 polo-box domain | P53350 | Plk1 PBD binding of FITC phosphopeptide, fluorescence polarization | Potency, µM, without a hit: max response, negative = inhibition, actives largely listed as inhibitors | 360,000 tested, 2.8% active; note: potency is the fitted concentration of half-maximal effect; series mostly up to about 57 µM; % is set by controls: 0 for no effect and ±100 for the full control effect; nearly all actives have a fitted effect of over 65% in size
JMJD2A Tudor inh = blocks the human JMJD2A Tudor domain; O75164; AlphaScreen JMJD2A-Tudor / H3K4me3 peptide binding; Potency, µM (titrated, usually from 114 µM), for the others: top-dose activity change, negative = inhibition, most hits filed as inhibitors; 390,000 tested, 4.4% active; AID 504339; note: potency is the fitted concentration of half-maximal effect; % is set by controls: 0 for no effect and ±100 for the full control effect; nearly all actives have a fitted effect of over 50% in size
BAZ2B block = BAZ2B (human) inhibition. Q9UIF8. AlphaScreen BAZ2B-H3K14Ac peptide displacement. 360,000 tested, 4.4% active. Potency, µM (top dose mostly 114 µM), for the others: at the top dose activity change, negative = inhibition, usual class: inhibitors; note: potency is the fitted concentration of half-maximal effect; % is set by controls: 0 for no effect and ±100 for the full control effect; nearly all actives have a fitted effect of over 60% in size
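AlphaScreen displacement: compounds (up to 110uM) incubated 30 min at room temperature with a preformed 50 nM BAZ2B/50 nM biotinylated H3K14Ac peptide complex in PBS pH 7.4 with Tween-20. Donor and acceptor beads at 10 ug/mL final added, 20 min light-protected before reading.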
G9a block = blocks human histone lysine methyltransferase G9a; G9a H3K9 monomethylation, AlphaScreen, 2 h; 350,000 tested, 8.8% active; AID 504332; Potency, µM (top dose mostly 102 µM), inactives show at the top dose activity, negative = inhibition, hits mostly inhibitors; note: potency is the fitted concentration of half-maximal effect; % is set by controls: 0 for no effect and ±100 for the full control effect; nearly all actives have a fitted effect of over 75% in size
Target sequence (Q96KQ7 913-1193 limits assumed): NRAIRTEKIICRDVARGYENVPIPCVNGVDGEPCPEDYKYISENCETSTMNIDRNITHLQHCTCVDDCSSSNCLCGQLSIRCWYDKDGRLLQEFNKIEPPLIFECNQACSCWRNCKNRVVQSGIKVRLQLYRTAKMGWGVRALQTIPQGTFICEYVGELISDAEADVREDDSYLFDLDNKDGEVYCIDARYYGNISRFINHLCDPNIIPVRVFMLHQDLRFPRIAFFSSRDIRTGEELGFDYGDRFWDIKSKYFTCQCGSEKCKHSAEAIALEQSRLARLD
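Signal arises when biotinylated H3K9 peptide, once monomethylated, bridges streptavidin donor and antibody-captured acceptor beads. Enzyme at 20 nM was preincubated 15 min with test compounds; peptide 500 nM and SAM 20 uM then reacted for 2 h.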
PI5P4Ka inh = inhibitors of human PI5P4K alpha; P48426; PI5P4Kalpha enzyme, ADP-Glo luminescence, 60 min; hits give low values; max response, %; 330,000 tested, 1.2% active; AID 652105; active = max response of -50% or lower; inconclusive = between -30% and -50%; inactive = -30% or higher; note: value at the top dose of about 77 µM; % is set by controls: 0 for no effect and ±100 for the full control effect
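Enzyme plus substrate dispensed, test compounds pinned in, then ATP (5 microM final) added. After 60 min at RT, ADP-Glo reagent 1 for 45 min and reagent 2 for 30 min preceded luminescence imaging.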
HP1b binding inh = inhibitors of HP1-beta chromodomain binding to methylated histone tails; P83916; AlphaScreen HP1-beta / biotin-H3K9me3 peptide binding; Potency, µM (series often up to 114 µM), without a hit: top-dose activity change, negative = inhibition, usual class: inhibitors; 390,000 tested, 0.56% active; AID 540317; note: potency is the fitted concentration of half-maximal effect; nearly all actives have a fitted effect of over 70% in size
Target sequence (P83916 whole entry, looked up): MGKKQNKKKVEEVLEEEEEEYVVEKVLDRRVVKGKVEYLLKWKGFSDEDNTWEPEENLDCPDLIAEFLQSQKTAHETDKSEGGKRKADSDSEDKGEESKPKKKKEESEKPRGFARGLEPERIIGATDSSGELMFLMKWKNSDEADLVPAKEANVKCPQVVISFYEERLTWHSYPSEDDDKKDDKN
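Compound inhibition of the preformed complex between 50 nM HP1-beta and 50 nM biotinylated H3K9me3 peptide was read by AlphaScreen. Buffer was PBS pH 7.4 with 0.01% Tween-20. Incubations ran 30 min at room temperature, with 10 ug/mL donor/acceptor beads.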
The depositor's hits bear a star; ? = inconclusive; . = not tested or not shown; [ ] = another dose, or the depositor's remark. Unless noted, calls come from the whole dose curve; as a rule, active = well fitted curve in the direction sought with a large enough effect; inconclusive = small, poorly fitted or top-dose-only effect, or another doubt; inactive = no such curve, though single readings can be large; an effect the other way counts as inactive or inconclusive.

SMILES | PLK1 PBD inh | JMJD2A Tudor inh | BAZ2B block | G9a block | PI5P4Ka inh | HP1b binding inh
Cc1ccc(C)c(NC(=O)c2ncn[nH]2)c1 | 0% | -18% | ? | -6% | . | 5%
C[C@@H]1CN([C@@H](C)CO)C(=O)CCCn2nncc2CO[C@H]1CN(C)Cc1cccc(C(F)(F)F)c1 | 5% | . | . | . | 8 | .
Cc1cccc(S(=O)(=O)N[C@@H]2CC[C@@H](CCNS(=O)(=O)c3ccccc3F)O[C@@H]2CO)c1 | -4% | . | . | . | 1 | .
CC(C)(C)OC(=O)N1Cc2ccccc2C[C@H]1C(=O)O | -27% | -4%[11.4 µM] | ? | 56µM* | -5 | 2%
O=C(Nc1ccc(S(=O)(=O)NCc2ccco2)cc1)C1CCCCC1 | -11% | -18% | -35% | 45µM* | -15 | 16%
O=C(CSc1nc2c([nH]c3ccccc32)c(=O)n1-c1ccc(F)cc1)NC1CCCCC1 | . | -23% | 1% | 10%[59 µM] | . | 24%[57 µM]
O=C(NCc1n[nH]c(=S)n1-c1ccc(Br)cc1)c1ccc(S(=O)(=O)N2CCCC2)cc1 | -4% | -32% | -35% | 2.5µM* | 4 | 23%
COC(=O)c1ccccc1OCCOCCOc1cccc2cccnc12 | ? | -30%[57.1 µM] | -32% | 5%[59 µM] | -9 | ?
CC(C)(CCl)C(=O)Nc1ccc(OC(F)(F)F)cc1 | 0% | 1% | 10% | -1% | 2 | 61%
COc1cccc(C(=O)Nc2ccccc2-c2nc3ccccc3s2)c1 | . | 38% | 0% | 25%[59 µM] | . | 125%
COc1cccc(-c2nnc(NC(=O)C(C)C)o2)c1 | -15% | ? | 79µM* | 8.9µM* | 7 | 40%
C/C(=N\Nc1ccccc1)c1cc2ccccc2oc1=O | -11% | ? | -24% | 35µM* | 0 | 1%
Nc1ncnc2oc(-c3ccco3)c(-c3ccco3)c12 | ? | 56µM* | 56µM* | 5.6µM* | . | -33%
CCc1cccc(C)c1NC(=O)Cn1nnc(-c2nc(-c3ccccc3F)no2)c1N | . | -26% | 56µM* | ? | . | 44%
CN1CC(=O)Nc2cc(C(=O)O)ccc21 | . | -14% | 3% | ? | . | 18%
CCCN1CCN(CCCNC(=O)c2ccc3c(c2)sc2nc(-c4ccc(OCC)cc4)cn23)CC1 | . | ? | 28µM* | ? | . | -17%
CCNC(=O)C1CCN(S(=O)(=O)c2ccc3c(c2)CCCN3C(C)=O)CC1 | . | 1% | 10% | 12%[59 µM] | . | 25%[57 µM]
CC1CCCN(C(=O)CNS(=O)(=O)c2cccs2)C1 (stereo not given) | -14% | -5% | 11% | 11%[59 µM] | 0 | -14%
CCOC(=O)c1sc2nc(-c3cccnc3)ccc2c1N | -6% | -4% | -1% | -40% | -2 | 39%
CC(=O)c1cccc(NC(=O)NC2CC(=O)N(c3ccc4c(c3)OCCO4)C2)c1 (stereo not given) | -4% | 1% | 8% | -1% | 5 | 26%
COc1cccc(C2C=C(c3ccc(C)cc3)Nc3c(C(=O)Nc4ccc(F)cc4)cnn32)c1OC (stereo not given) | . | ? | ? | ? | . | -11%
CCN1CCN(S(=O)(=O)Cc2ccccc2Cl)CC1 | -9% | -8% | -1% | . | 5 | 25%
O=C(CN1CCCC1)N/N=C/c1c(O)ccc2ccccc12 | 5% | 79µM* | 28µM* | 8% | -11 | 50%
Cc1ccc(-n2c3c(cc(-c4nc(-c5ccc(Cl)cc5)cs4)c2=O)C(=O)CC(C)(C)C3)cc1C | . | 15% | -1% | 16µM* | . | 47%
COc1ccc(C(=O)Nc2ccc(NC(=O)c3ccccc3)cc2)cc1S(=O)(=O)N1CCOCC1 | -1% | 9% | -14% | ? | -9 | 16%
CCOC(=O)c1cccc(NC(=O)CCn2cccc2)c1 | -14% | -34% | ? | 40µM* | 1 | -4%
O=C(NCCc1c[nH]c2ccccc12)c1cc([N+](=O)[O-])cc([N+](=O)[O-])c1 | -8% | -24% | -3% | 10µM* | -10 | 30%
C=CCn1c(N)c(C(=O)NCc2ccco2)sc1=S | -24% | -25% | ? | -20%[59 µM] | . | ?

From PubChem
